PubChem BioAssay (Tox21)
Results filed as inconclusive are left out. The source made the active and inactive calls. Unless noted, calls follow the shape of the dose curve; as a rule, active = well fitted curve in the direction sought with a large enough effect in the repeat runs; inconclusive = weak or mixed curves; inactive = no such curve, though single readings can be large; an effect the other way counts as inactive or inconclusive.

Assays:
[1] = qHTS assay to identify small molecule antagonists of the thyroid receptor (TR) signaling pathway - cell viability counter screen (AID 743064); also: nearly all actives have a fitted effect of over 50% in size
Method in brief: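 GH3.TRE-Luc cells, 4 h pre-plating; cpd + T3 1 nM final; 37 °C 23.5 h; CellTiter-Fluor 30 min; fluorescence read.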

[2] = qHTS assay to identify small molecule antagonists of the thyroid receptor (TR) signaling pathway (AID 743065); also: series mostly up to about 70 µM; nearly all actives have a fitted effect of over 55% in size
Method in brief: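 GH3.TRE-Luc rat pituitary cells carrying two TR response elements driving luciferase were plated for 4 h, given compound plus 1 nM T3 (final), and incubated 23.5 h at 37 C. ONE-Glo luminescence measured reporter inhibition; CellTiter-Fluor fluorescence tracked cytotoxicity.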

[3] = tested on: thyroid hormone receptor (rat, GH3 cells); experiment: qHTS assay to identify small molecule agonists of the thyroid receptor (TR) signaling pathway (AID 743066; calls by dose curve)
[4] = qHTS assay to identify small molecule antagonists of the estrogen receptor alpha (ER-alpha) signaling pathway - cell viability counter screen (AID 743074; calls by dose curve; also: nearly all actives have a fitted effect of over 45% in size)
[5] = molecular target: Estrogen receptor (Homo sapiens) (UniProt P03372); experiment: qHTS assay to identify small molecule agonists of the estrogen receptor alpha (ER-alpha) signaling pathway (AID 743075; calls by dose curve)
Estrogen receptor (Homo sapiens), sequence (P03372 whole entry, looked up): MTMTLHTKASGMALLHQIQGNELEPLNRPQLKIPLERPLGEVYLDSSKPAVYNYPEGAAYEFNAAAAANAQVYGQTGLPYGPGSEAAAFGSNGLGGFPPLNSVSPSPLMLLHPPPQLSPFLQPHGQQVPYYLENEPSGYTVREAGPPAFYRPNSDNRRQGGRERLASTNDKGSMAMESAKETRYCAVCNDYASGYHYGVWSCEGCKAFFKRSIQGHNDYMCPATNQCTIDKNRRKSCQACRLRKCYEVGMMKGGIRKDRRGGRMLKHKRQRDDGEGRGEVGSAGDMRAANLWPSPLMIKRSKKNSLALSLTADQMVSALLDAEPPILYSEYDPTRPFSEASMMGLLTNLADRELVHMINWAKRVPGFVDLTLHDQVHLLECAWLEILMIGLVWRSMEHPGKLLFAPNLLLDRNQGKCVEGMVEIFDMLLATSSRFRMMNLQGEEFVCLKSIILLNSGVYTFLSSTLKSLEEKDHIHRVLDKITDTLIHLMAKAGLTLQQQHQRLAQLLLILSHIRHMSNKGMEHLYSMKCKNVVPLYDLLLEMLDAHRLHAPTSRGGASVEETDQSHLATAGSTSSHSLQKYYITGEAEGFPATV

[6] = molecular target: Estrogen receptor (Homo sapiens) (UniProt P03372); experiment: qHTS assay to identify small molecule agonists of the estrogen receptor alpha (ER-alpha) signaling pathway using the BG1 cell line (AID 743079); also: nearly all actives have a fitted effect of over 20% in size
[7] = qHTS assay to identify small molecule antagonists of the estrogen receptor alpha (ER-alpha) signaling pathway using the BG1 cell line (AID 743080; calls by dose curve;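 also: BG1 cells stimulated with 17beta-estradiol alongside compound; series mostly up to about 70 µM; nearly all actives have a fitted effect of over 25% in size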)
Method in brief: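 Luciferase inhibition measured with ONE-Glo after 30 min at RT in BG1Luc4E2 cells given test compounds and 17beta-estradiol for 21.5 h at 37 C; CellTiter-Fluor viability read in the same wells beforehand.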

[8] = qHTS assay to identify small molecule antagonists of the estrogen receptor alpha (ER-alpha) signaling pathway using the BG1 cell line - cell viability counter screen (AID 743081);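 also: compound given together with 17beta-estradiol as the ER stimulus; series mostly up to about 70 µM; nearly all actives have a fitted effect of over 45% in size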
Aromatase (Homo sapiens) = Aromatase (Homo sapiens) (UniProt P11511); experiment: qHTS assay to identify aromatase inhibitors (AID 743083); also: series mostly up to about 70 µM; nearly all actives have a fitted effect of over 55% in size
Aromatase (Homo sapiens), sequence (P11511 whole entry, looked up): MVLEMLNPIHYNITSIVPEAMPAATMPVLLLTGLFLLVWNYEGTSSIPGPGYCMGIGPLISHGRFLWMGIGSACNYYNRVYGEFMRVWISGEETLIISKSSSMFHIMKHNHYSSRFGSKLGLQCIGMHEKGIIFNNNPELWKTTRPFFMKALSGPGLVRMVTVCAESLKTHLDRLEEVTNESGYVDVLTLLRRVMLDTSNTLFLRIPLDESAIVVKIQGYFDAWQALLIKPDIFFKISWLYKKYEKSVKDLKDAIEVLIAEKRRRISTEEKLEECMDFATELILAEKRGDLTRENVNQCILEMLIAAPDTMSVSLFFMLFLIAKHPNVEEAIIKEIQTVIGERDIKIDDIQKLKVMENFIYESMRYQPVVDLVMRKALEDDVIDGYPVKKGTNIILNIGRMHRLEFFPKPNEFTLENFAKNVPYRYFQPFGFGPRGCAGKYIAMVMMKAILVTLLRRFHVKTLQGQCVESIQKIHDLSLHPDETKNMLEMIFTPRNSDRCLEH

[9] = qHTS assay to identify aromatase inhibitors - cell viability counter screen (AID 743084);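 also: cells stimulated with testosterone during compound exposure; nearly all actives have a fitted effect of over 55% in size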
[10] = qHTS assay to identify small molecule that activate the aryl hydrocarbon receptor (AhR) signaling pathway - cell viability counter screen (AID 743086);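 also: HepG2 liver cells carrying the AhR DRE luciferase reporter; series mostly up to about 70 µM; nearly all actives have a fitted effect of over 45% in size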
Method in brief: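 HepG2-AhR-luc (HG2L7.5c1) cells, 4000/well, were preincubated 5 h at 37C, exposed to compound in qHTS format for 24 hr at 37C, then given CellTiter-Fluor for 30 min; viability was read as fluorescence in the reporter wells.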

[11] = qHTS assay to identify small molecule antagonists of the peroxisome proliferator-activated receptor gamma (PPARg) signaling pathway - cell viability counter screen (AID 743194); also: nearly all actives have a fitted effect of over 55% in size
Method in brief: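 PPARg-UAS-bla HEK293H cells were plated, rested 5 h at 37 C, then treated with compounds plus rosiglitazone (50 nM final) for 17 h at 37 C; viability was then read by CellTiter-Glo luminescence after 30 min at room temperature.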

[12] = qHTS assay for small molecule agonists of the antioxidant response element (ARE) signaling pathway (AID 743202; active = well fitted activation curve with a large enough effect in the signal ratio in the repeat runs, not every such curve was filed as active; the % refers to the signal ratio)
Method in brief: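 Read-out: LiveBLAzer B/G FRET substrate fluorescence after 2 h at room temperature, following 16 h compound treatment at 37 C of HepG2 cells carrying an ARE-driven beta-lactamase reporter.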

[13] = qHTS assay for small molecule activators of the heat shock response signaling pathway - cell viability counter screen (AID 743209); also: nearly all actives have a fitted effect of over 50% in size
Method in brief: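 Counter screen for cytotoxicity in HeLa HSE-bla reporter cells. Treatment was 5 h at 37 C; viability was detected by luminescent ATP assay (CellTiter-Glo) in the same wells as the beta-lactamase read.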

[14] = qHTS assay for small molecule activators of the heat shock response signaling pathway (AID 743210; active = well fitted activation curve with a large enough effect in the signal ratio in the repeat runs, with a control signal flat, not every such curve was filed as active; the % refers to the signal ratio; also: series mostly up to about 63 µM)
Method in brief: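 HSE-bla HeLa cells (beta-lactamase reporter under heat shock response elements) were exposed to compounds for 5 h at 37 C, then loaded with LiveBLAzer B/G FRET substrate for 2.5 h at room temperature before fluorescence reading.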

[15] = molecular target: Aryl hydrocarbon receptor (Homo sapiens) (UniProt P35869); experiment: qHTS assay to identify small molecule that activate the aryl hydrocarbon receptor (AhR) signaling pathway (AID 743085);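 also: HG2L7.5c1 human HepG2 liver cells with stably integrated DRE-driven firefly reporter; series mostly up to about 70 µM; nearly all actives have a fitted effect of over 15% in size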
Aryl hydrocarbon receptor (Homo sapiens), sequence (P35869 whole entry, looked up): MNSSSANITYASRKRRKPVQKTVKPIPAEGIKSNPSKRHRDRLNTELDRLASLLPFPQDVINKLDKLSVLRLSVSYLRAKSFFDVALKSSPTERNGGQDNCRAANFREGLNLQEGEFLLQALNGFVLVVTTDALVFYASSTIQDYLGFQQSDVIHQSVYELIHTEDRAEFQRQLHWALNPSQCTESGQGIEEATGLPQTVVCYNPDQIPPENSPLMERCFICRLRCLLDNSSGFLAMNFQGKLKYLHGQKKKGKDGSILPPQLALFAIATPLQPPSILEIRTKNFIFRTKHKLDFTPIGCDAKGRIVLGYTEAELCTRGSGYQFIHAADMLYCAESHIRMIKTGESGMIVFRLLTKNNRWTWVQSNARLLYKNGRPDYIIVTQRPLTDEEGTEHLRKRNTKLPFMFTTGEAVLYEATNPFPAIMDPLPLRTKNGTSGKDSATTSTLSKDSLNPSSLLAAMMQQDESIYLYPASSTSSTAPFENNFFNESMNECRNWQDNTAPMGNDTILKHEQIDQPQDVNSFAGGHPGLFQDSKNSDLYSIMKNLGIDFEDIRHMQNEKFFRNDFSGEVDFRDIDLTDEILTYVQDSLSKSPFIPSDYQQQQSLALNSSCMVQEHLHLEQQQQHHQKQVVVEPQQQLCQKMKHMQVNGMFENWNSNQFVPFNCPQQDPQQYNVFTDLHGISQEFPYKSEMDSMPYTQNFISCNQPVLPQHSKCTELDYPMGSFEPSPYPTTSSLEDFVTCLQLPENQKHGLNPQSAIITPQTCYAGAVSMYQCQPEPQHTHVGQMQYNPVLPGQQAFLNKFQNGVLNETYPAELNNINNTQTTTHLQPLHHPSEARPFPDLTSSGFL
Method in brief: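 Luminescence read-out: ONE-Glo reagent, 30 min at room temperature, in HG2L7.5c1 HepG2 reporter cells treated 24 h at 37C. Viability was measured beforehand by CellTiter-Fluor fluorescence after 30 min at 37C.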

[16] = molecular target: Peroxisome proliferator-activated receptor gamma (Homo sapiens) (UniProt P37231); experiment: qHTS assay to identify small molecule agonists of the peroxisome proliferator-activated receptor gamma (PPARg) signaling pathway (AID 743094; active = well fitted activation curve with a large enough effect in the signal ratio in the repeat runs, not every such curve was filed as active; the % refers to the signal ratio)
Peroxisome proliferator-activated receptor gamma (Homo sapiens), sequence (P37231 whole entry, looked up): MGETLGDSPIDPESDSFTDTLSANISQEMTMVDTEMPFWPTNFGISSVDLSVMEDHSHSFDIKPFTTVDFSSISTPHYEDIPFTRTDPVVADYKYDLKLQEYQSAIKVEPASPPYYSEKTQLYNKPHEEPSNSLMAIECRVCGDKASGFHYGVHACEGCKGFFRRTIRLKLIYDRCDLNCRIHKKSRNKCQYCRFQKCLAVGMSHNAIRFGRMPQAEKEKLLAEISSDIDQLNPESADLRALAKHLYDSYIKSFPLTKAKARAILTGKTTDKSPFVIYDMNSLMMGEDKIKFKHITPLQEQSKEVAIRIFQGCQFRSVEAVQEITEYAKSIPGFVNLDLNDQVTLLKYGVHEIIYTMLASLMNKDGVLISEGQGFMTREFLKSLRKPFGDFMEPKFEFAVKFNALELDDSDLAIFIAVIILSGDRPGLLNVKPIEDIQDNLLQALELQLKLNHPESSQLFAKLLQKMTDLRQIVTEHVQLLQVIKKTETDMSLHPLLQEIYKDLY
Method in brief: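 Following 5 h plating at 37C, PPARg-bla HEK293H cells receive compound or DMSO for 17 h; fluorescence intensity is recorded after LiveBLAzer B/G loading for 1 h at room temperature.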

[17] = qHTS assay for small molecule agonists of the antioxidant response element (ARE) signaling pathway - cell viability counter screen (AID 743203; calls by dose curve; also: nearly all actives have a fitted effect of over 55% in size)
Method in brief: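 Compounds in DMSO were pinned onto ARE-bla HepG2 cells plated 5 hrs earlier at 2,000 cells/well. Sixteen hours later at 37C/5% CO2, CellTiter-Glo was added and luminescence measured after 30 min at room temperature.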

[18] = molecular target: Estrogen receptor (Homo sapiens) (UniProt P03372); experiment: qHTS assay to identify small molecule antagonists of the estrogen receptor alpha (ER-alpha) signaling pathway (AID 743069; active = well fitted curve in the direction sought with a large enough effect in the signal ratio in the repeat runs, not every such curve was filed as active; the % refers to the signal ratio)
Method in brief: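 HEK293 cells stably carrying an ER-alpha-UAS-bla beta-lactamase reporter were pre-cultured overnight in 2% charcoal-stripped FBS medium. Test compounds in DMSO were added together with 17beta-estradiol for 18 hr at 37C. Read-out was fluorescence after 2 hr with LiveBLAzer B/G FRET substrate at room temperature.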

[19] = molecular target: Peroxisome proliferator-activated receptor gamma (Homo sapiens) (UniProt P37231); experiment: qHTS assay to identify small molecule antagonists of the peroxisome proliferator-activated receptor gamma (PPARg) signaling pathway (AID 743191; calls by dose curve; also: series mostly up to about 63 µM; nearly all actives have a fitted effect of over 30% in size)
Method in brief: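 GeneBLAzer PPARg UAS-bla HEK293H cells carrying a UAS-driven beta-lactamase reporter were plated at 3000 cells/well, preincubated 5 h at 37C, then given compound for 17 h at 37C; LiveBLAzer B/G FRET substrate was read after 1 h at room temperature.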

Measured: Potency

O=C(O)c1ccccc1C(=O)O
not listed: [15] | [16] | [17] | [18] | [19]
inactive: all other assays above

O=C(O)CCCCCCCCC(=O)O
not listed: [5] | [6] | [7] | [18] | [19]
inactive: all other assays above

CC1(C)CC(N)CC(C)(CN)C1 (centres undefined)
not listed: [2] | [15] | [19]
inactive: all other assays above

C=CCCCCCCCCC(=O)O
not listed: [2] | [19]
inactive: all other assays above

N[C@H](Cc1c[nH]c2ccccc12)C(=O)O
not listed: [5] | [6] | [7] | [15] | [18] | [19]
inactive: all other assays above

Brc1ccc(Br)c(Br)c1
not listed: [2] | [18]
inactive: all other assays above

c1ccc(Oc2ccccc2)cc1
not listed: [5] | [6] | [7] | [16] | [18] | [19]
inactive: all other assays above

C=C(C)[C@H]1CC=C(C)C(=O)C1
not listed: [5] | [6] | [7] | [18] | [19]
inactive: all other assays above

O=S(=O)(O)c1ccccc1
not listed: [5] | [6] | [7] | [12] | [16] | [18] | [19]
inactive: all other assays above
